Measured values taken from PubChem BioAssay AID493073 (Broad Institute, 2011).
The campaign covered roughly 1,200 compounds. About 810 (68%) were called active. No rule for the calls is given here. The set was probably picked from earlier hits. The list is a sample of the results. Measured potencies and affinities stand elsewhere.

assay: reducers of TRPM1 reporter luminescence, concentration series – cell-based, SK-MEL-5, cherry-picked, set 3, MITF inhibitor project, dose response (AID 493073); conditions: SK-MEL-5 TRPM1 promoter luciferase, 24 h; series mostly up to 35 µM

outcome, inactive:
COCCNC(=O)c1cc2sc3ccccc3c2s1
FC(F)(F)Oc1ccc(-c2cn3cccnc3n2)cc1
O=C(CNC(=O)c1ccc(Br)cc1)c1ccccc1
Clc1ccccc1CSc1nnc(-c2ccncc2)o1
O=C(Nc1nc2ccccc2s1)Nc1ccc(F)cc1F
Cc1ccc2nc(NC(=O)c3ccc(Br)o3)sc2c1
Cc1ccc(C(=O)Nc2nc3ccc(Cl)cc3s2)o1
COC(=O)c1ccc(COc2ccc(C)cc2[N+](=O)[O-])o1
COc1ccc2oc3ccc(OC)cc3c(=O)c2c1
Cc1cc(NC(=O)c2ccc(Cl)cc2Cl)no1
O=C(Nc1cccnc1Cl)c1cc(-c2ccco2)on1
CC1CCN(c2ccc(NC(=O)c3cccnc3)cc2)CC1
NNC(=O)Cn1c(SCc2ccccc2)nc2ccccc21
COC(=O)c1ccc(COc2ccc3c(c2)CCC3)o1
O=C(Nc1nc2ccsc2c(=O)s1)C1CCC1
O=C(O)C1CCN(C(=O)OCc2ccccc2)CC1
Clc1ccc(-c2nc(-c3ccncc3)no2)c(Cl)c1
Fc1ccccc1-c1nc(-c2ccncc2)no1
Cc1ccc(-c2nc(-c3ccncc3)no2)cc1C
CCOc1ccccc1-c1nc(-c2ccc(C)nc2OC)no1
O=C(Nc1ccc(Cl)cc1)C1C2CCCCC21 (configuration not stated)
Cc1ccc(SCCC(=O)N2CCC(C)CC2)cc1
N/C(=N\OC(=O)c1ccccc1Cl)c1cccc([N+](=O)[O-])c1
N/C(=N\OC(=O)c1ccncc1)c1cccc([N+](=O)[O-])c1
CCn1c(=O)c(C(=O)NCc2ccccc2Cl)c(O)c2ccccc21
Cc1ccc(SCc2cn3cc(Cl)ccc3n2)cc1
N/C(=N\OC(=O)c1cccc(F)c1)c1cccc([N+](=O)[O-])c1
Cc1ccccc1OCc1nc2c3cnn(C)c3ncn2n1
CC(C)(C)c1ccc(OCCn2ccccc2=O)cc1
Cc1ccc(OCCNCc2ccccc2)c(C)c1
COc1ccc(NC(=O)c2cc(-c3ccccc3Cl)on2)cc1
O=C1c2ccccc2C(=O)N1CCOc1ccccc1
CC(C)c1nnc(NC(=O)CCC2CCCCC2)s1
CC(C)(C)C1CCC(OC(=O)CN2CCCCC2)CC1 (configuration not stated)
COc1ccc(C2C(C#N)=C(N)Oc3c2oc(CO)cc3=O)cc1 (configuration not stated)
O=C(Nc1ccc2ncccc2c1)c1ccccc1Br
CC(=O)c1ccc(N/C=C/C(=O)c2ccc(Br)cc2)cc1
